Each structure is given as a SMILES string. Screen size: about 360,000 compounds; about 1,600 (0.44%) were called active. This is one part of a sample in which actives are shown more often than they occur.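 Rule for the calls: active = inhibition above the screen-wide average plus 3 SD (cut at about 13% in these data); inactive = the rest.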

The target in the assay is Galanin receptor type 3 (Homo sapiens) (UniProt O60755). Nature of the assay: blockers of human galanin receptor 3 – cell-based, fluorescence readout, primary screen (AID 651719).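 Note: forskolin and galanin both at EC90 stimulate the cells; cAMP rise reported by CNG channel membrane potential dye signal; 0% = forskolin plus galanin with DMSO and 100% = forskolin alone.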 As to conditions: HEK293 GalR3-CNG cAMP membrane potential fluorescence; at 3 µM; stronger effect = higher value; galR3 body fused to GalR1 C-terminus.
Galanin receptor type 3 (Homo sapiens), sequence (O60755 1-299 limits assumed): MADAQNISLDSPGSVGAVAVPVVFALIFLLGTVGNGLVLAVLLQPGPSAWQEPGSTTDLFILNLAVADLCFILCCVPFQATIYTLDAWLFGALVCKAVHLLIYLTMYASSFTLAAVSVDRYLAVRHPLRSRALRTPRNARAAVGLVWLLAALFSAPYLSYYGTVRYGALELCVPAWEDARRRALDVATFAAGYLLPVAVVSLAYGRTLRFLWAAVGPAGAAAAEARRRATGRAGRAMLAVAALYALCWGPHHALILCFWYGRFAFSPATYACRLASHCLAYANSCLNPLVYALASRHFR
Turning to `CCCCNC(=O)c1ccccc1NC(=O)c1ccccc1N(C)S(C)(=O)=O`, the inhibition is -3.23% (inactive).

With `CC(=O)OCCC(C)C`, the inhibition was -6.17% (inactive).

`O=S1(=O)c2c(cccc2N2CCCC2)O[C@H](COCc2ccccc2)CN1C1CC1`: the inhibition was -3.31% (inactive).

For `O=C(Nc1ccccc1Cl)/C(Cl)=C(\Cl)S(=O)c1ccccc1` (stereo unspecified), the inhibition was 16.2% (active).

On to `CN(CCc1cn[nH]c1)C(=O)CC1C(=O)NCCN1Cc1cccc(Oc2ccccc2)c1` (stereo unspecified), for which the inhibition is -7.77% (inactive).

For the compound `Cc1[nH]nc2c1C(c1ccc(Br)cc1)NC2=O` (stereo unspecified), the inhibition was -4.49% (inactive).

Turning to `CC1CN(c2nc(Nc3ccccc3)nc(N)c2[N+](=O)[O-])CC(C)O1` (stereo unspecified), the inhibition was -0.56% (inactive).

For the compound `CCN1C(=O)N[C@@H]2C[C@H](C(=O)N3CCCC3)[C@H](C)[C@H](c3ccccc3)C[C@@H]21`, the inhibition was -5.5% (inactive).

For the compound `O=C(N[C@H](C(=O)N1CCC[C@H]1C(=O)NCCc1ccccc1Cl)c1ccccc1)c1ccccc1`, the inhibition was -7.99% (inactive).

For the compound `Clc1c(OCCCn2ccnc2)ccc2ccccc12`, the inhibition was -12.1% (inactive).

Consider `Fc1cccc2ncnc(OCc3ccccc3)c12`, for which the inhibition is -3.41% (inactive).

For `CC(CCc1ccccc1)NCC(O)c1cccc([N+](=O)[O-])c1` (stereo unspecified), the inhibition was 26.9% (active).

Turning to `O=C(NN=Cc1ccco1)C(=O)Nc1ccc(Cl)c([N+](=O)[O-])c1`, the inhibition is -5.99% (inactive).

As for `CCOC(=O)c1c(NC(=O)CSc2nnc(Cc3csc(N)n3)n2C)sc(C)c1C`, the inhibition was -6.84% (inactive).

For the compound `O=C(NCC(=O)N(CC1CCCO1)C(C(=O)NC1CCCCC1)c1ccccc1)c1ccco1` (stereo unspecified), the inhibition was -3.5% (inactive).

Regarding `COc1ccccc1-c1c(C#N)c(N)nc2c1CCC2`, the inhibition is -3.19% (inactive).

As to `Clc1cccc2c1C1CC2CCN1Cc1ccccc1` (stereo unspecified), the inhibition is -7.78% (inactive).

Turning to `CC(C)(CNC(=O)c1ccc(Cl)c(S(=O)(=O)N2CCc3ccccc3C2)c1)N1CCOCC1`, the inhibition is 98.3% (active).

Regarding `Nc1[nH]c(C(=O)c2ccc(Br)cc2)c(-c2ccc3c(c2)OCO3)c1C(=O)NCCc1c[nH]c2ccccc12`, the inhibition is -6.84% (inactive).

In the case of `COc1cccc(C(=O)OCC(=O)c2[nH]c(C)c(C(C)=O)c2C)c1`, the inhibition is -7.96% (inactive).

In the case of `CC(=O)c1c(C)[nH]c(C(=O)COC(=O)c2cccc(S(=O)(=O)N(C)c3ccccc3)c2)c1C`, the inhibition was 78.8% (active).

`O=C(COC(=O)[C@H](Cc1ccccc1)NC(=O)c1cccs1)Nc1cc(F)ccc1F`: the inhibition was -2.8% (inactive).

Take `COC(=O)C1=C(C(=O)OC)C2C=C(C(C)C)C1C(=O)C2(C)O` (stereo unspecified): the inhibition was -4.32% (inactive).

On to `Cc1ccc(S(=O)(=O)N2CCN(C(=O)COC(=O)c3c(C)cc(C)cc3C)CC2)c(C)c1`, for which the inhibition was 14.7% (active).

Turning to `COC(=O)N1Cc2ccnnc2CC1c1ccccc1Br` (stereo unspecified), the inhibition is 1.18% (inactive).

`Nc1nc(NCC(=O)O)nc(N2CCCCCC2)c1[N+](=O)[O-]`: the inhibition is 15.1% (active).

As for `CCOc1ccc(C(C)=O)cc1COC(=O)CNC(=O)c1cccs1`, the inhibition is -0.09% (inactive).

Turning to `Cc1cc(C)c(C#N)c(SCc2[nH]nc3c2C(c2ccccc2)C(C#N)=C(N)O3)n1` (stereo unspecified), the inhibition is 34.7% (active).

`CSc1nc(N)c(C#N)c(-c2ccccc2Cl)c1C#N`: the inhibition was 13.6% (active).

Consider `COC(=O)[C@]12C[C@H](CC(=O)NCc3ccc(OC)c(OC)c3)C(=O)N(Cc3ccccc3)C1=C[C@H](C(C)C)O[C@@H]2C1CC1`, for which the inhibition is 3.98% (inactive).

For `COCCNc1nc(N)c([N+](=O)[O-])c(N2CCCCCC2)n1`, the inhibition was -10.6% (inactive).

With `Cc1[nH]c2ccccc2c1CC(=O)Nc1ccc(Nc2cccnc2)c(-c2cccc(Cl)c2)c1`, the inhibition is -2.4% (inactive).

Regarding `CCCCCCCCn1c2c(c(=N)c3c1CCC3)CCCC2`, the inhibition was 30.2% (active).

For `CC1CCCN(c2cccc3c2S(=O)(=O)N(Cc2ccc(F)cc2)[C@@H](C)[C@H](c2ccccc2)O3)C1` (stereo partly specified), the inhibition is -4.47% (inactive).

For `CN(Cc1cccnc1)C(=O)c1cc(COc2ccc3ncccc3c2)on1`, the inhibition was 91.7% (active).

For the compound `COc1ccccc1CCn1cnc(-c2ccccc2)c1C(C)C`, the inhibition was -9.98% (inactive).

As for `CSc1nc(N(C)NC(=O)c2cccc(C)c2)c2ccccc2n1`, the inhibition is 17.1% (active).

As for `O=C(N[C@H](Cc1ccccc1)C(=O)N1CCCN(Cc2cccs2)CC1)[C@H]1O[C@@H](n2ccc(=O)[nH]c2=O)[C@H](O)[C@@H]1O`, the inhibition is -5.35% (inactive).

Take `CC1(C(=O)NS(=O)(=O)c2ccccc2)CCN1C(=O)Cc1ccc(-c2ccccc2)cc1` (stereo unspecified): the inhibition was 0.25% (inactive).

Consider `O=C(NCc1ccccc1)[C@H]1CCCN1C(=O)[C@H]1CCCN1C(=O)c1cc(F)cc(F)c1`, for which the inhibition was -0.96% (inactive).

In the case of `CCOc1ccc(C(=O)Nc2ccc(CN3CCOCC3)cc2)cc1Cl`, the inhibition was -8.84% (inactive).

Turning to `Cn1c(N)c(C(=O)COC(=O)COc2ccc(Cl)cc2)c(=O)n(C)c1=O`, the inhibition was -5.52% (inactive).

On to `Cc1cc(OC(=O)NCCc2ccc(F)cc2)ccc1F`, for which the inhibition was -6.58% (inactive).

With `COc1cc(NC(=O)c2cc([N+](=O)[O-])ccc2Br)ccc1NC(=O)c1ccco1`, the inhibition was 22.4% (active).

On to `CCOC(=O)c1c(NC(=O)CSc2nnc(CNc3ccc(C)cc3C)o2)sc(C)c1C`, for which the inhibition is -5.1% (inactive).

On to `O=C(/C=C/c1c(F)cccc1Cl)Nc1nn[nH]n1`, for which the inhibition was 13.1% (active).

In the case of `COC(=O)c1cc2c(c3c4ccccc4n(S(=O)(=O)c4cccc(C)c4)c13)C(=O)N(Cc1ccccc1)C2`, the inhibition was -7.5% (inactive).

As for `Cc1ccc(N)cc1CN1CCN(c2ncc(Cc3ccccc3)cn2)CC1`, the inhibition was 3.95% (inactive).

On to `Cn1cnc([N+](=O)[O-])c1Nc1ccccc1O`, for which the inhibition was 13.4% (active).

On to `Cc1nc(N)sc1N=Nc1c(C)n(C)n(-c2ccccc2)c1=O`, for which the inhibition was -1.11% (inactive).

Turning to `C[C@H]1[C@H](c2ccccc2)Oc2cc(Br)ccc2S(=O)(=O)N1Cc1cccc(F)c1`, the inhibition is -2.05% (inactive).

On to `CN(CC(=O)Nc1ccc(Cl)c(C(F)(F)F)c1)C(=O)CCC(=O)c1ccccc1`, for which the inhibition was -4.03% (inactive).

Turning to `COc1ccc(-c2cc(C(F)(F)F)nc(SCCC(=O)NCc3ccco3)n2)cc1`, the inhibition is -3.08% (inactive).

For `COC(=O)[C@]12C[C@H](CC(=O)NCc3ccccc3)C(=O)N(CCC3=CCCCC3)C1=C[C@H](C(C)(C)C)O[C@@H]2C`, the inhibition was -4.94% (inactive).

As to `Nc1ncnc2c1ncn2[C@@H]1O[C@H](C(=O)N[C@@H](CCc2ccccc2)C(=O)NCC(=O)N2CCOCC2)[C@@H](O)[C@H]1O`, the inhibition is -4.93% (inactive).

Regarding `C[C@H](O)[C@@H]1CN2CCc3ccc(-c4ccc5c(c4)OCO5)cc3[C@@H]2C[C@@H]1N(C)C(=O)C1CCCCC1`, the inhibition is -7.4% (inactive).

Consider `O=C(NCc1ccncc1)C(=O)NCc1ccco1`, for which the inhibition was -2.62% (inactive).

For `COC(=O)c1cc2c(c3c4cc(F)ccc4n(S(=O)(=O)c4ccccc4)c13)C(=O)N(Cc1ccccc1OC)C2`, the inhibition is -5.48% (inactive).

In the case of `Cc1nc2ccccc2cc1OCc1ccc(F)cc1`, the inhibition was 80% (active).

Regarding `COC(=O)C1=C(C)N(Cc2ccccc2C(F)(F)F)C(=NCC2CC2)NC1c1cccc(Cl)c1` (stereo unspecified), the inhibition is -5.91% (inactive).

As to `c1ccc(CNc2ncnc3[nH]ncc23)cc1`, the inhibition was -4.19% (inactive).

Turning to `COc1ccc(C2=CN(Cc3ccccc3)C(c3ccc(OC)cc3)CC2=O)cc1` (stereo unspecified), the inhibition is -4.04% (inactive).

In the case of `COc1ccc(C2CC(c3cccs3)=Nc3ccccc3S2)cc1OC` (stereo unspecified), the inhibition was -5.75% (inactive).

With `CC(C)(C)n1nc(C2CC2)c(Br)c1NC(=O)c1ccccc1F`, the inhibition is -6.97% (inactive).

In the case of `COC(=O)Cc1nnn2c1[C@H](C)[C@@H](OC)c1cc(Br)ccc1-2`, the inhibition was -5.13% (inactive).

For the compound `COC(=O)C1=C(C)N(Cc2ccc(C(F)(F)F)cc2)C(=NCc2ccc(C(F)(F)F)cc2)NC1c1cccc(Cl)c1` (stereo unspecified), the inhibition was -3.2% (inactive).

For the compound `COc1cc2c(cc1OC)C(c1cccc([N+](=O)[O-])c1)=NCC2`, the inhibition is 13.9% (active).

Take `COc1ccc(S(=O)(=O)Nc2ccc3c(c2)C(=O)N([C@H](C)CO)C[C@H](C)[C@@H](CN(C)C)OCCCC[C@H](C)O3)cc1`: the inhibition is -6.44% (inactive).

For the compound `O=C1COc2ccc(C(=O)COC(=O)c3ccccc3Cl)cc2N1`, the inhibition was -5.73% (inactive).

Regarding `C#Cc1ccc(NC(=O)C2(C)CCN2C(=O)Cc2ccc(-c3ccccc3)cc2)cc1` (stereo unspecified), the inhibition is 44.5% (active).

With `Nc1ccn([C@@H]2O[C@H](C(=O)N[C@H]3CCCCNC3=O)[C@@H](O)[C@H]2O)c(=O)n1`, the inhibition is -3.96% (inactive).

As for `CCCN1Cc2cccc(C(=O)Nc3ccc(S(=O)(=O)N4CCCCCC4)cc3)c2C1=O`, the inhibition was -8.35% (inactive).

In the case of `CC[C@H](NC(=O)[C@H](Cc1ccccc1)NC(=O)[C@H]1O[C@@H](n2cnc3c(=O)[nH]c(N)nc32)[C@H](O)[C@@H]1O)c1ccccc1`, the inhibition is -6.3% (inactive).

Consider `COCc1c(C(=O)N/N=C\c2cccnc2)nnn1-c1nonc1N`, for which the inhibition is -5.53% (inactive).

For `COc1ccc(C(=O)NC2CCCc3c2cnn3-c2cccc(C)c2C)c(OC)n1` (stereo unspecified), the inhibition is 4.34% (inactive).

`COC(=O)c1ccc(CN2C(=O)[C@]3(OCCC=C[C@H]3C)c3c(Br)cccc32)cc1`: the inhibition was -6.8% (inactive).

On to `CN(NC(=O)c1ccccc1F)c1nc(C(F)(F)F)nc2ccccc12`, for which the inhibition is 0.05% (inactive).

With `CCCCCCCCN1C(=O)[C@@H](CC(=O)NCCCC)C[C@@]2(C(=O)OC)C1=C[C@H](C(C)(C)C)O[C@@H]2C`, the inhibition was -5.71% (inactive).

In the case of `O=C(C1CCCN(S(=O)(=O)c2ccccc2)C1)N1CCN(c2ccc(F)cc2)CC1` (stereo unspecified), the inhibition was -0.67% (inactive).

Regarding `CC(C)[C@@H](C(=O)OCC(=O)c1ccc2c(c1)NC(=O)CO2)N1C(=O)c2ccccc2C1=O`, the inhibition is 42.5% (active).

With `O=C(CC1C(=O)NCCN1CC(c1ccccc1)c1ccccc1)NCC1CCOCC1` (stereo unspecified), the inhibition is -1.82% (inactive).

One may read the inhibition as the change of the read-out against control, counted positive when it falls.

For the origin of these results see PubChem BioAssay AID651719 (The Scripps Research Institute Molecular Screening Center, 2012).
